DUSP3 inh: DUSP3 (human) phosphatase inhibition; P51452; recombinant VHR phosphatase, pNPP absorbance; inhibition, % at 13.3 µM; 0.52% of 290,000 active; AID 1654; in the data active = inhibition above about 50%
Target sequence (P51452 whole entry, looked up): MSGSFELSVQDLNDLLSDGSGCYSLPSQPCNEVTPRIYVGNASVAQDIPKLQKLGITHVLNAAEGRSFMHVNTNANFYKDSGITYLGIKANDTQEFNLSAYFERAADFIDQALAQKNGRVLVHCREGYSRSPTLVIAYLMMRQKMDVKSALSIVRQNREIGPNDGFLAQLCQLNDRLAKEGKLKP
RecA intein inh: inhibitors of M. tuberculosis RecA intein splicing; P9WHJ3; cell-free RecA intein splicing, fluorescence; inhibition, % (no concentration beside the values); 0.75% of 290,000 active; AID 2221; in the data active = inhibition above about 30%;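 note: 0% = vehicle wells and 100% = reference inhibitor control wells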
GDH-TPI counter: inhibits GDH-TPI coupling enzymes, artifact for Mtb FBA screen | AID 588335 | GDH-TPI coupled enzyme counterscreen, NADH absorbance | 1.2% of 360,000 active | inhibition, % at 4.8 µM;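 note: 0% = DMSO wells and 100% = wells lacking the enzyme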
CCHF vOTU inh: blocks the CCHF virus ovarian tumor domain protease. CCHFV vOTU protease, Pep-AMC fluorescence. inhibition, % at 11.5 µM. 0.55% of 370,000 active; note: 0% = vehicle wells with enzyme and 100% = no enzyme wells
FBA Mtb inh: inhibitors of M. tuberculosis fructose-bisphosphate aldolase; inhibition, % at 1 µM; P9WQA3; 2.3% of 360,000 active; purified M. tuberculosis FBA, fluorescence read-out; in the data active = inhibition above about 27%;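 note: 0% = vehicle and 100% = reference inhibitor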
Target sequence (P9WQA3 whole entry, looked up): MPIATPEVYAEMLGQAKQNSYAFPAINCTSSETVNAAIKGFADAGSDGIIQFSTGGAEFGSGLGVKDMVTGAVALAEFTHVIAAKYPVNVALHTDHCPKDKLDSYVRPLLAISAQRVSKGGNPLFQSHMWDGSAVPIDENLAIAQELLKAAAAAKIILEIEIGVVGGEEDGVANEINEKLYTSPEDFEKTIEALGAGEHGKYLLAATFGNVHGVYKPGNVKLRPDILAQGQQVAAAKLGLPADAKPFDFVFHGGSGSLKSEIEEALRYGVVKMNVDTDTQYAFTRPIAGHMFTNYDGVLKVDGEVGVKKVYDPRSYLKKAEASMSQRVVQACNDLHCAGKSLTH
3CLpro inhibitor: SARS-CoV 3CLpro protease inhibition; P0C6X7; recombinant SARS-CoV 3CLpro, quenched FRET peptide cleavage; inhibition, % at 6 µM; 0.14% of 290,000 active; AID 1706; in the data active = inhibition above about 12%
Numbers without * were called inactive. A selection: hits, their analogues and other compounds. The true share with any hit is near 4.7%. Cut-off read from the data, not from the text of the source, unless noted: active = inhibition above about 30%; inactive = the rest.

`COC(=O)C1=C(C)N(Cc2ccccc2C(F)(F)F)C(=NCc2ccccc2C(F)(F)F)NC1c1ccc(Cl)cc1` (stereo unspecified) gave CCHF vOTU inh 7.
CCOC(=O)c1cc2c(ccc3ccccc32)oc1=O was read as DUSP3 inh 22, RecA intein inh inactive, GDH-TPI counter 7, CCHF vOTU inh -343, FBA Mtb inh active and 3CLpro inhibitor -3.
`Cc1nc(S/C(=C/c2ccc(OCc3ccc(C(=O)O)cc3)cc2)C(=O)O)n[nH]1` gave DUSP3 inh 40, RecA intein inh 1, GDH-TPI counter 31*, CCHF vOTU inh 11, FBA Mtb inh 4 and 3CLpro inhibitor 3.
Cc1ccc(C(=O)OCC(=O)Nc2ccc(Cl)cn2)s1 was read as GDH-TPI counter 8, CCHF vOTU inh 0 and FBA Mtb inh -3.
For COc1cc(/C=C(\C#N)C(=O)NCc2ccccc2)ccc1OCc1ccc(C(=O)O)cc1 the results were DUSP3 inh 22, RecA intein inh 1, GDH-TPI counter 59*, CCHF vOTU inh -3, FBA Mtb inh -5 and 3CLpro inhibitor 3.
Screening CCCCOc1ccc(C2OC34CCCCC3C(C#N)(C#N)C2(C#N)C(=N)O4)cc1 (stereo unspecified) returned DUSP3 inh -2, RecA intein inh -114, GDH-TPI counter -3, FBA Mtb inh 73* and 3CLpro inhibitor -1.
For CCC(=O)Nc1cc(C(=O)O)ccc1Sc1ccc(Cl)cc1 the results were DUSP3 inh -12, RecA intein inh -3, GDH-TPI counter 2, CCHF vOTU inh 5, FBA Mtb inh 7 and 3CLpro inhibitor 0.
Screening CCOC(=O)C1=C[C@@H](C)N(S(=O)(=O)c2ccc(C)cc2)[C@H]1c1ccccc1 returned CCHF vOTU inh -3 and FBA Mtb inh -2.
O=C(NC1CCCCC1)C1CCCN1S(=O)(=O)c1ccc(Cl)cc1 (stereo unspecified) was read as DUSP3 inh 53*, RecA intein inh 2, GDH-TPI counter 1, CCHF vOTU inh -12, FBA Mtb inh -5 and 3CLpro inhibitor -5.
CC1(C)Cc2c(c(=S)nc(-c3ccccc3)n2CCN2CCOCC2)CO1 was read as DUSP3 inh -8, RecA intein inh 1, GDH-TPI counter 51*, CCHF vOTU inh 20, FBA Mtb inh 2 and 3CLpro inhibitor -2.
Screening S=c1nc(-c2ccccc2)n(Cc2ccco2)c2c1CCCC2 returned DUSP3 inh 19 and 3CLpro inhibitor -1.
For COC(=O)C1=CN(c2cc(C)cc(C)c2)C=C(C(=O)OC)C1c1ccc(OC)c(O)c1 the results were DUSP3 inh -35, RecA intein inh -6, GDH-TPI counter 8, CCHF vOTU inh 12, FBA Mtb inh 5 and 3CLpro inhibitor 2.
Screening Cc1cc(OCC(=O)Nc2ccc(Br)cc2)cc2c1C(=O)CC(C)(C)O2 returned DUSP3 inh 1, RecA intein inh 1, GDH-TPI counter -4, CCHF vOTU inh 6, FBA Mtb inh 1 and 3CLpro inhibitor 4.
`Cc1cc(O)c(CN2CCN(S(=O)(=O)c3cccs3)CC2)cc1C(C)C` gave GDH-TPI counter -3, CCHF vOTU inh 7 and FBA Mtb inh -1.
Screening O=S(=O)(c1ccc(F)cc1)N1CN(Cc2ccco2)c2nc3ccccc3nc21 returned DUSP3 inh 52*, RecA intein inh 4, GDH-TPI counter 18, CCHF vOTU inh -22, FBA Mtb inh 23 and 3CLpro inhibitor -6.
For OCc1ccccc1OCc1ccccc1 the results were CCHF vOTU inh -1.
For CC1CCc2nc(NC(=O)c3ccco3)sc2C1 (stereo unspecified) the results were DUSP3 inh 0, RecA intein inh 1, GDH-TPI counter 17, CCHF vOTU inh 6, FBA Mtb inh 6 and 3CLpro inhibitor 1.
CCOCCN1CCN(C(=O)CN2CCCC2=O)CC1 was read as DUSP3 inh 5, RecA intein inh -2, GDH-TPI counter -2, CCHF vOTU inh -21, FBA Mtb inh 2 and 3CLpro inhibitor 3.
For O=C(c1cc2c(ccc3ccccc32)oc1=O)N1CCCC1 the results were DUSP3 inh 10, RecA intein inh -10, GDH-TPI counter 16, CCHF vOTU inh -163, FBA Mtb inh 166* and 3CLpro inhibitor 6.
Screening Cc1ccccc1-c1cnc2c(c1)C(=O)N([C@@H](C)CO)C[C@@H](C)[C@H](CN(C)Cc1ccccc1F)O2 returned GDH-TPI counter 13, CCHF vOTU inh 25 and FBA Mtb inh 1.
Screening N=c1c(C(=O)NC2CCCC2)cc2c(=O)n3ccccc3nc2n1CCCN1CCOCC1 returned DUSP3 inh 43, RecA intein inh -108, GDH-TPI counter 10, CCHF vOTU inh -99, FBA Mtb inh 158* and 3CLpro inhibitor -2.
Screening CC(=O)Nc1ccc(N(C(=O)c2ccco2)C(C(=O)NC2CCCCC2)c2ccccc2)cc1 (stereo unspecified) returned DUSP3 inh 25, RecA intein inh 0, GDH-TPI counter -1, CCHF vOTU inh -2, FBA Mtb inh 0 and 3CLpro inhibitor -2.
`Oc1c(C(Nc2nccs2)c2ccc(C(F)(F)F)cc2)ccc2cccnc12` (stereo unspecified) gave DUSP3 inh 20, RecA intein inh 5, GDH-TPI counter 8, CCHF vOTU inh 1, FBA Mtb inh 124* and 3CLpro inhibitor 2.
C#CCNC(=O)C[C@H]1C[C@@]2(C(=O)OC)C(=C[C@H](COCc3ccccc3)O[C@@H]2C)N(Cc2ccc3c(c2)OCO3)C1=O was read as CCHF vOTU inh 19.
Screening Cc1nc(-c2ccccc2)cc(=O)[nH]1 returned DUSP3 inh -7, RecA intein inh -2, GDH-TPI counter -3, CCHF vOTU inh -12, FBA Mtb inh 1 and 3CLpro inhibitor 1.
COc1cc(-c2nnc(-c3ccncc3)o2)ccc1OCc1ccccc1 was read as DUSP3 inh 24, GDH-TPI counter -6, CCHF vOTU inh -2, FBA Mtb inh 3 and 3CLpro inhibitor -3.
CCOC(=O)c1c(C)oc2ccc(OCC(N)=O)cc12 was read as DUSP3 inh 3, RecA intein inh 0, GDH-TPI counter 3, CCHF vOTU inh 10, FBA Mtb inh -1 and 3CLpro inhibitor -2.
For CCCCCCCCN1C(=O)[C@H](CC(=O)N2CCN(C(=O)C3CC3)CC2)C[C@@]2(C(=O)OC)CCCCC=C12 the results were CCHF vOTU inh 14.
`C=CCNC(=O)c1c(N)n(-c2cccc(S(N)(=O)=O)c2)c2nc3ccccc3nc12` gave DUSP3 inh 19, RecA intein inh inactive, GDH-TPI counter 17, CCHF vOTU inh -131, FBA Mtb inh 116* and 3CLpro inhibitor -1.
COC(=O)/C=c1\sc2ncnn2c1=O was read as DUSP3 inh 13, RecA intein inh 3, GDH-TPI counter -3, CCHF vOTU inh -6, FBA Mtb inh 2 and 3CLpro inhibitor -4.
`CC(=O)Nc1ccc(N=Nc2ccccc2)cc1[N+](=O)[O-]` gave GDH-TPI counter 31*, CCHF vOTU inh 6 and FBA Mtb inh 0.

Screens as filed in PubChem BioAssay.
